Assay outcomes deposited in PubChem BioAssay by The Scripps Research Institute Molecular Screening Center.
Most compounds without a hit are left out; they make up all but 4.8% or so of the library.
SMARCA2 activ = SMARCA2 function activation, primary screen; MG213 cells, MMTV-luciferase reporter, dexamethasone, overnight; activation, % at 9.1 µM; 370,000 tested, 1% active; AID 652017; in the data active = activation above about 7.8%;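 also: 0% = vehicle wells and 100% = reference activator wells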
ssDAF12 agonist = activators of S. stercoralis DAF-12 nuclear receptor | HEK293 ssDAF-12/GRIP1 lit1-tk-luc reporter, luminescence; % of 3 µM dafachronic acid response | activation, % at 6.8 µM | 370,000 tested, 1% active;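 active = activation above the mean over all tested compounds plus 3 SD, cut at about 0.9% in these data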;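 also: 0% = DMSO-only wells and 100% = 3 µM delta7-dafachronic acid wells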
DAX1 inh-1 = inhibits human nuclear receptor DAX1; P51843; HEK293 Gal4-DAX1 luciferase reporter, luminescence; inhibition, % at 6.75 µM; 340,000 tested, 0.99% active;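 active = inhibition above the mean over all tested compounds plus 3 SD, cut at about 4.2% in these data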;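 also: 0% = DAX1-transfected cells with DMSO and 100% = empty-vector control cells with DMSO; inhibition shows as a rise in luminescence from relieved DAX1 repression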
DAX1 inh-2 = blocks DAX1 repression of SF-1 activated StAR promoter | inhibition, % at 6.8 µM | 370,000 tested, 1.1% active | HEK293T StAR-luciferase reporter, SF-1/DAX-1 repression relief;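 active = inhibition above the mean over all tested compounds plus 3 SD, cut at about 3.6% in these data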;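 also: 0% = DAX-1 cells with DMSO and 100% = cells lacking DAX-1 with DMSO; higher inhibition means more luminescence from relief of DAX-1 repression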
hcDAF-12 act = activates DAF-12 receptor from parasite H. contortus | 370,000 tested, 1.4% active | activation, % at 6.8 µM | AID 652067 | HEK293 hcDAF-12 lit1-tk-luc reporter, luminescence; 0% DMSO, 100% Δ7-dafachronic acid;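 active = activation above the mean of all tested compounds plus 3 SD, cut at about 5.5% in these data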;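 also: 100% = response to 3 µM Δ7-dafachronic acid high control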
hgDAF-12 ag = agonists of H. glycines DAF-12 nuclear receptor; HEK293 GAL4-hgDAF12 UAS-luciferase reporter, agonist luminescence; normalized to butyrate control; activation, % at 6.8 µM; 370,000 tested, 1.8% active;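 active = activation above a cutoff set at the mean of all screened compounds plus 3 SD, cut at about 10% in these data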;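 also: 0% = DMSO wells and 100% = sodium butyrate wells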
LXR ag = activates human LXR-beta, counter-screen for hcDAF-12 agonists | shares compounds with hcDAF-12 act | HEK293 Gal4-LXR tk-luc reporter, luminescence, 24 h; normalized: DMSO 0%, positive control 100% | activation, % at 6.8 µM | 3,400 tested, under 10 active | AID 743027;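 active = mean percent activation of the reporter above a cutoff set as the average over tested compounds plus their standard deviation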
Target sequence (P55055 whole entry, looked up, the tested form may be a part): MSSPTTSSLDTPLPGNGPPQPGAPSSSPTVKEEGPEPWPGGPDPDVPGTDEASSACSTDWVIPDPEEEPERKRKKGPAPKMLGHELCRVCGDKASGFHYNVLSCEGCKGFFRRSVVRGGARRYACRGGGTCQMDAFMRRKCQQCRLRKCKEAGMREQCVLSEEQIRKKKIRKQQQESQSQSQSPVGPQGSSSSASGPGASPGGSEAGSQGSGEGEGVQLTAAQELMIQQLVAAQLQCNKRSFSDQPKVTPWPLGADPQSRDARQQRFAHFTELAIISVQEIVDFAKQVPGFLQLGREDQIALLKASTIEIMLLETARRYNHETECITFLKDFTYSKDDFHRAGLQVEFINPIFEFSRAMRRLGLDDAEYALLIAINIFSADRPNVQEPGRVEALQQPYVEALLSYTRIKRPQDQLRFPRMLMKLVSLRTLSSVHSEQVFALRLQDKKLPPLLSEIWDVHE
hcDAF12 conf = confirmation of H. contortus DAF-12 agonists | HEK293 hcDAF-12 lit1-tk-luc reporter, luminescence; % of Δ7-dafachronic acid response | 3,400 tested, 61% active | AID 743032 | shares compounds with hcDAF-12 act | activation, % at 6.8 µM;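 active = mean activation across triplicate tests above the threshold derived from the earlier primary screen, cut at about 5.5% in these data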;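 also: 0% = DMSO only wells and 100% = 3 µM Δ7-dafachronic acid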
The depositor's hits bear a star; nt = no result shown.

SMILES	SMARCA2 activ	ssDAF12 agonist	DAX1 inh-1	DAX1 inh-2	hcDAF-12 act	hgDAF-12 ag	LXR ag	hcDAF12 conf
CCOC(=O)c1sc(NC(=O)c2ccc(Cl)s2)cc1C	2	-1	2	1	1	6	nt	nt
COc1cc(C(=O)O/N=C2\CCCc3c2ccc(OC)c3[N+](=O)[O-])cc(OC)c1OC	2	-1	0	-1	-2	-2	nt	nt
CCCOc1ccccc1C1NC(=O)NC(C)=C1C(=O)OCCOCC (stereo not given)	2	0	0	0	-3	1	nt	nt
Cc1cc(C(=O)NCC(=O)OCC(=O)N(C)C2CCCCC2)ccc1[N+](=O)[O-]	-1	-2	0	0	-1	-2	nt	nt
COc1ccccc1C(=O)NNC(=O)c1ccccc1Br	1	1	1	0	8.4*	5	0	2
Fc1ccc(F)c(C2=NNC(=Nc3ccccc3F)SC2)c1	-5	2.7*	3	3	8.6*	13*	1	8.1*
Cc1ccc(NC(=O)C2=C(O)CCn3c2nc2ccccc23)cc1	4	1.9*	1	0	8.9*	4	0	5
COc1ccc(NC(C)C(=O)Nc2cc(C(F)(F)F)ccc2N2CCOCC2)c(OC)c1 (stereo not given)	1	-2	-2	1	14*	-1	0	-1
CCOc1ccccc1NC(=O)CNC(=O)N1CC(=O)Nc2ccccc21	-2	0	1	3	7.0*	2	0	3
COc1ccc(C(=O)/C=C/Nc2cc(C)ccn2)cc1	3	0	-3	2	10*	14*	2	11*
COc1ccc(-c2coc3cc(O[C@@H]4O[C@H](CO)[C@@H](O)[C@H](O)[C@H]4O)ccc3c2=O)cc1	6	0	2	3	6	8	nt	nt
O=C(COc1ccc2c(c1)OCO2)Nc1nccs1	7	1.1*	-2	2	7.5*	11*	1	6.0*
CCN(CC)CCn1c(NC(=O)c2ccc(C)cc2)nc2ccccc21	2	1.0*	3	1	11*	10	0	5
O=C1CC(c2cccs2)Sc2nc3ccccc3n21 (stereo not given)	7	1.6*	1	3	7.5*	10	1	7.4*
COc1ccc(NS(=O)(=O)c2cc([N+](=O)[O-])ccc2N/N=C/c2c(C)[nH]c3ccccc23)cc1	1	-1	0	0	2	1	nt	nt
O=C(O)c1ccc(-c2noc(-c3ccccc3C(F)(F)F)n2)cc1	6	0	0	1	0	4	nt	nt
CCn1c(CNc2ccc(C(=O)O)cc2)nc2ccccc21	1	0	0	0	9.3*	1	0	2
COC(=O)c1c(NC(=S)Nc2ccc(F)cc2[N+](=O)[O-])sc2c1CCCCC2	-1	0	1	-1	9.5*	2	0	2
CCCC(=O)Nc1ccc(-c2nc3cc(C)ccc3o2)cc1	-1	1.7*	0	3.9*	12*	13*	1	8.4*
O=C1CC(c2ccco2)Sc2nc3ccccc3n21 (stereo not given)	1	2.8*	1	2	9.8*	8	0	10*
CCc1ccc(N2NC(=O)/C(=C/C=C/c3ccco3)C2=O)cc1	0	0	-1	0	7.7*	0	0	1
CC1CCCN(S(=O)(=O)c2ccc3[nH]c4c(c3c2)CCCC4)C1 (stereo not given)	-1	-1	0	-3	-3	0	nt	nt
COC1=C(OC)C(=O)C(CCCCCCCCCCO)=C(C)C1=O	-7	-1	nt	-3	-1	-4	nt	nt
Cc1nn(-c2ccccc2)c(C)c1/C=N/NC(=O)CSc1nc2ccccc2c(=O)n1-c1ccc(Br)cc1	-4	0	2	-1	0	-3	nt	nt
O=C(COc1ccccc1[N+](=O)[O-])OCC(=O)N1CCC(Cc2ccccc2)CC1	0	-1	-1	0	7.6*	-1	0	2
SMILES	SMARCA2 activ	ssDAF12 agonist	DAX1 inh-1	DAX1 inh-2	hcDAF-12 act	hgDAF-12 ag	LXR ag	hcDAF12 conf
COc1ccc(OC)c(Nc2ccc(C(=O)O)cc2[N+](=O)[O-])c1	0	0	0	-1	8.4*	2	0	2
CC(Sc1nncn1C)C(=O)Nc1ccc(S(N)(=O)=O)cc1 (stereo not given)	-2	-1	2	0	0	-1	nt	nt
COc1ccccc1/C=N/N(C(C)=O)c1nc(-c2ccc(F)cc2)cs1	0	1.2*	3	1	7.2*	9	1	11*
CCC1(c2ccccc2)NC(=S)N(c2ccc(C)cc2)N1 (stereo not given)	6	0	3	0	2	6	nt	nt
COc1ccccc1C(=O)CC(=O)c1ccccc1	4	1.5*	2	1	6.7*	11*	1	11*
Cc1ccccc1S(=O)Cc1ccc(C(=O)NCCN2CCOCC2)o1 (stereo not given)	-3	-1	0	1	-1	2	nt	nt
Cn1c(CNc2ccccc2O)nc2ccccc21	5	3.0*	0	0	8.4*	4	0	9.0*
COc1cccc(C(=O)NC(=S)Nc2cccnc2)c1	2	1.0*	0	1	7.8*	7	0	1
CC(C)(C)OC(=O)[C@H](Cc1ccccc1)NCC(=O)OCc1ccc(C(=O)NCc2ccccc2)cc1	-2	0	nt	-1	-2	-3	nt	nt
CC(=O)N(NC(=O)c1ccc(C)cc1)C1CC(=O)N(c2ccccc2Cl)C1=O (stereo not given)	-2	-2	0	-1	8.6*	-2	0	2
O=C(COC(=O)/C=C/c1ccc(F)cc1)Nc1ccc(Cl)cn1	-5	-1	-1	0	2	1	nt	nt
COCCNC(=O)C(=O)NNS(=O)(=O)c1ccc2ccccc2c1	-1	-1	0	0	-1	1	nt	nt
Cc1ccc(C)c(C(=O)COc2ccc(C)nc2[N+](=O)[O-])c1	1	0	0	0	2	-2	nt	nt
COc1cc2c(cc1NC(=O)C(C)OC(=O)C1CC(=O)N(Cc3ccco3)C1)oc1ccccc12 (stereo not given)	4	1.5*	1	1	8.8*	6	0	8.0*
Cc1ccc(/C=N/NC(=O)c2ccc(Br)o2)s1	4	-1	2	2	4	8	nt	nt
CCN(CC)CCn1c(=N)n(CC(=O)c2ccc(C)cc2)c2ccccc21	2	1.2*	3	1	8.2*	5	0	5
CN(C)C(=O)C1(c2ccccc2)CCN(S(=O)(=O)c2ccccc2)CC1	-1	-1	1	0	0	2	nt	nt
